For 55 molecules, inhibition results are on record in PubChem BioAssay AID588689 (Southern Research Specialized Biocontainment Screening …, 2011).

The assay addresses Genome polyprotein (Dengue virus type 2 (strain 16681-PDK53)) (UniProt P29991). The experiment in a line: Dengue-2 NS5 methyltransferase inhibitors, primary screen, biochemical, confirmation dose response (AID 588689). Conditions: Dengue-2 NS5 methyltransferase capping enzyme assay, at 25 µM, stronger effect = higher value.
Where [1] appears, read: measured here: pilot screen replicate inhibition.

The campaign covered roughly 340,000 compounds. About 1,000 (0.29%) were called active. Rule as the data show it: inconclusive = inhibition above about 29% without an active follow-up result; inactive = below that. The list is a sample of the results. Results with a measured potency or affinity are listed apart.

Chain of Genome polyprotein (Dengue virus type 2 (strain 16681-PDK53)) (P29991 whole entry, looked up): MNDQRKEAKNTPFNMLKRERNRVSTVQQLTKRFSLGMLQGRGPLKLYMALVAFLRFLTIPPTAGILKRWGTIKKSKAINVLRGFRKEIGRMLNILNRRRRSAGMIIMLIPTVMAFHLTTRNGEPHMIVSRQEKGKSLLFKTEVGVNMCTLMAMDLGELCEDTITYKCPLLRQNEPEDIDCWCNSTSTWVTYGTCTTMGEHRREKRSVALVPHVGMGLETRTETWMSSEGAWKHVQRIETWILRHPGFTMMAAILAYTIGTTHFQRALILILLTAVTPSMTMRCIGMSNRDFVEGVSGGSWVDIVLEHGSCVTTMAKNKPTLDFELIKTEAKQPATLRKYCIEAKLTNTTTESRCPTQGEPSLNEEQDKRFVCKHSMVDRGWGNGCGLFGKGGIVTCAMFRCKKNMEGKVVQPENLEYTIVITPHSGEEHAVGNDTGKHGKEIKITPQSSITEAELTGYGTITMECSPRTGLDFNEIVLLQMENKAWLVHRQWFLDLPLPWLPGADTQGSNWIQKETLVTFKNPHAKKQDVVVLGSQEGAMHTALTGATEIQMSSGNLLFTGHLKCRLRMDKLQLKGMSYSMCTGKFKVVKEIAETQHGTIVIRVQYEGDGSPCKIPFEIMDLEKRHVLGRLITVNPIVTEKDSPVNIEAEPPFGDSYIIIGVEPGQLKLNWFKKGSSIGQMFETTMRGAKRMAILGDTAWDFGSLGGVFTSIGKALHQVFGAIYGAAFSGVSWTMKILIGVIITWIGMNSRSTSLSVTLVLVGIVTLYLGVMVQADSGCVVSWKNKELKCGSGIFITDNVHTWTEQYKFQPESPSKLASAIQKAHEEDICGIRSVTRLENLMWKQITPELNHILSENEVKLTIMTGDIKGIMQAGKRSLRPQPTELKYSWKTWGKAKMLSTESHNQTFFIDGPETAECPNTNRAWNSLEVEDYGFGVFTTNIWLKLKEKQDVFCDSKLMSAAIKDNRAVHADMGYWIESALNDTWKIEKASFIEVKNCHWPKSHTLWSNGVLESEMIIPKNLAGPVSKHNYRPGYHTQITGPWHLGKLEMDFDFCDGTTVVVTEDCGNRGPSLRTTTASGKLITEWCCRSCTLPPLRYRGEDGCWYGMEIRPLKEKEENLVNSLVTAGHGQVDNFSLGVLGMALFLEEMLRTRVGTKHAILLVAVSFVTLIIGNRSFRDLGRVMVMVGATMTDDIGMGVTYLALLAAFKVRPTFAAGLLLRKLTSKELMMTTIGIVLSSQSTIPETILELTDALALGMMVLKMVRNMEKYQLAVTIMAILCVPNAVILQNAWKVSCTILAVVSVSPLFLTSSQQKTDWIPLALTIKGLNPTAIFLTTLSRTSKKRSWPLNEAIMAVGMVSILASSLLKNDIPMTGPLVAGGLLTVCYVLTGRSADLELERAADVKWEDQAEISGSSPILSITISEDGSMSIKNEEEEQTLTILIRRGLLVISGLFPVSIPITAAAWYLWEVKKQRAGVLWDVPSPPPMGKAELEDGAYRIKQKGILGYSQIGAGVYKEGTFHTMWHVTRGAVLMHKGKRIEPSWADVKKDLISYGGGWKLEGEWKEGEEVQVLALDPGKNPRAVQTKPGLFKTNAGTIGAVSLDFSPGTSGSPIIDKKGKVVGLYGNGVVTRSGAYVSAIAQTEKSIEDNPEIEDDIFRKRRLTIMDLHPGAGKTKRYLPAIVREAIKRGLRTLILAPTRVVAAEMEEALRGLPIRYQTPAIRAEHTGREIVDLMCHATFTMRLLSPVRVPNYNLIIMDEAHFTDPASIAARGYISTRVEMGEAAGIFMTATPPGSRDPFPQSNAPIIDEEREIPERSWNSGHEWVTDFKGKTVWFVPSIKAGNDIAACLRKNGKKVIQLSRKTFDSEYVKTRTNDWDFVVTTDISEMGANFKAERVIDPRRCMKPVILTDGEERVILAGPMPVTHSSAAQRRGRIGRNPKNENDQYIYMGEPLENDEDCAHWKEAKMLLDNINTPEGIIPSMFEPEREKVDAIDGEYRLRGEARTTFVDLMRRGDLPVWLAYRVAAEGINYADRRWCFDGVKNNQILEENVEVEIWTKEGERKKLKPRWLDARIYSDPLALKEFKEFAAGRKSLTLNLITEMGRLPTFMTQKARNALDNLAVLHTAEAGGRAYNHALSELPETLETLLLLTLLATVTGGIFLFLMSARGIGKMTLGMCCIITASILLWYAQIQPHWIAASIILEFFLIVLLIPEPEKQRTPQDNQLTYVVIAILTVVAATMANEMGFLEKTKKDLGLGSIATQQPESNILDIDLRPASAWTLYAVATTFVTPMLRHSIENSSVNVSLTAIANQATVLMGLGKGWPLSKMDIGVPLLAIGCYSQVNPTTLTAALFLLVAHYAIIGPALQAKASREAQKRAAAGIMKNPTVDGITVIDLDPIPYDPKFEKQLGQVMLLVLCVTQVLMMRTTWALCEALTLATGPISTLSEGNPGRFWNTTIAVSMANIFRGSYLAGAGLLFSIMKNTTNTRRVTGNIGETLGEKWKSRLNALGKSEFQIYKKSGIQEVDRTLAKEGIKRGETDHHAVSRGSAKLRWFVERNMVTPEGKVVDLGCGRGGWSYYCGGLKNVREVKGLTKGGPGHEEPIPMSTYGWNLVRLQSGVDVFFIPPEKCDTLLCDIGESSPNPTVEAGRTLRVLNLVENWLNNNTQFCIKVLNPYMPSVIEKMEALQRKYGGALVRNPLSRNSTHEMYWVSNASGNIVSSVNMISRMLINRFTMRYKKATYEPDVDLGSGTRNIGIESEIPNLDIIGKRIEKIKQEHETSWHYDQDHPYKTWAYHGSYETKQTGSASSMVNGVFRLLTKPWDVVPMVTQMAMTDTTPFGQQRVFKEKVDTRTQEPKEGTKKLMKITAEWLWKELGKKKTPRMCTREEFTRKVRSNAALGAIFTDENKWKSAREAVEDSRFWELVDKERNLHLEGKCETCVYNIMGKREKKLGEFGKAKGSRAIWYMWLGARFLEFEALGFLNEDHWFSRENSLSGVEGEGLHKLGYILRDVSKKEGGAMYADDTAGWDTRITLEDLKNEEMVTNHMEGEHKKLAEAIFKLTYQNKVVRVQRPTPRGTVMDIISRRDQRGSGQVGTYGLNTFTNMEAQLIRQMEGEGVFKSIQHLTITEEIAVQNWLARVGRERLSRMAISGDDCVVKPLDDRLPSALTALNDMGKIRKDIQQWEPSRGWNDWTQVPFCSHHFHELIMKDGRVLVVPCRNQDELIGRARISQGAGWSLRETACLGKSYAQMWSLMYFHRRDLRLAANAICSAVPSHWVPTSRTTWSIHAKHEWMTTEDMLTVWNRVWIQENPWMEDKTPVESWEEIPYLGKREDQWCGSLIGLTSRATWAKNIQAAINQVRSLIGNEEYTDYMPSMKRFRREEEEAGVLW

In general, inhibition refers to the change of the read-out against control, counted positive when it falls. `O=S(=O)(c1ccc(Cl)cc1)N1CCN(CCc2ccncc2)CC1`: the inhibition is -1.66% (inactive).

As to `Cc1cccc(C(C)C)c1NC(=O)COC(=O)CNS(=O)(=O)c1ccccc1`, the inhibition is 0% (inactive).

Consider `O=C1NC2=C(C(=O)CCC2)C(c2ccc3ncccc3c2)N1` (configuration not stated), for which the inhibition was 0% (inactive).

`C[C@H](CO)N1C[C@H](C)[C@@H](CN(C)C(=O)Nc2cc(F)ccc2F)Oc2ncc(-c3cccc(F)c3)cc2C1=O`: the inhibition was 0.58% (inactive).

For the molecule `O=C1C=C(c2ccc(C(=O)O)cc2)C[C@@H](c2ccc3c(c2)OCO3)C1`, the inhibition is 0.83% (inactive).

On to `O=C(Cn1c(C(F)(F)F)nc2ccccc21)Nc1ccccc1N1CCOCC1`, for which the inhibition is 0.69% (inactive).

Take `Cc1cc(-c2ccco2)n(CC(=O)NCCCc2ccccc2)n1`: the inhibition is -4.87% (inactive).

In the case of `N#Cc1c(-c2ccccc2)nc(SCc2cccc(Cl)c2)[nH]c1=O`, the inhibition is 19.5% (inactive).

For `COC(=O)c1cccc(CSc2nc(-c3ccccc3)c(C#N)c(=O)[nH]2)c1`, the inhibition was 11.1% (inactive).

Take `O=C(CCC(=O)N1CCCC(Nc2ccccc2)C1)c1ccc(F)cc1` (configuration not stated): the inhibition was 2.72% (inactive).

Turning to `COCCOC(=O)c1sc2nc[nH]c(=O)c2c1C`, the inhibition is -12.3% (inactive).

For `Cc1ccc(S(=O)(=O)N2CCN(Cc3cccnc3)CC2)cc1`, the inhibition was 2.57% (inactive).

For `CC(=O)Nc1ccc(S(=O)(=O)N(C)CC(=O)OC(C)C(=O)NC2CCCCC2)cc1` (configuration not stated), the inhibition was -5.07% (inactive).

Turning to `Cc1[nH][nH]c(=O)c1C(c1ccccc1[N+](=O)[O-])C(C#N)C#N` (configuration not stated), the inhibition is -2.95% (inactive).

In the case of `Cc1c(C(c2cccc([N+](=O)[O-])c2O)c2c(C)n(C)n(-c3ccccc3)c2=O)c(=O)n(-c2ccccc2)n1C`, the inhibition is -5.62% (inactive).

On to `COc1cccc(C(C[N+](=O)[O-])c2c(C)[nH]n(-c3ccccc3)c2=O)c1` (configuration not stated), for which the inhibition was 8.91% (inactive).

Regarding `COc1ccccc1N=Nc1c(C)[nH]n(-c2ccccc2)c1=O`, the inhibition was 1.98% (inactive). The inhibition under setting [1] was -4.55%.

For the molecule `Cc1[nH][nH]c(=O)c1[C@@H](c1ccccc1[N+](=O)[O-])C(C#N)C#N`, the inhibition is 14.4% (inactive).

For the molecule `Cc1[nH]n(-c2ccccc2)c(=O)c1C(C[N+](=O)[O-])c1ccccc1Cl` (configuration not stated), the inhibition is -8.87% (inactive).

For the molecule `S=C(Nc1ccccc1Cl)NC1CCCCCC1`, the inhibition was -2.33% (inactive).

Take `Cc1nnc(SCC(=O)Nc2nsc(-c3ccc(Cl)cc3)n2)s1`: the inhibition was 2.61% (inactive).

Regarding `CCOc1ccc(S(=O)(=O)N2CCN(S(=O)(=O)c3ccc(C(C)=O)cc3)CC2)cc1`, the inhibition is -2.49% (inactive).

On to `CC1CN(CCc2ccccc2)C(C)C/C1=N/O` (configuration not stated), for which the inhibition is -3.09% (inactive).

Regarding `Cc1c(Cl)cccc1NC(=S)N(Cc1cccnc1)Cc1ccccc1Cl`, the inhibition was -4.52% (inactive).

On to `O=C(NCCS(=O)(=O)NCc1cccs1)c1ccccc1`, for which the inhibition was 0% (inactive).

For the molecule `COc1ccc(C(=O)c2ccccc2C(=O)c2ccccc2)cc1`, the inhibition is -0.81% (inactive).

For `COC(=O)C1=C(C)NC(=O)/C1=C\c1cc(C)n(-c2ccccc2F)c1C`, the inhibition was 5.5% (inactive).

As to `Cc1cc(/C=C2/C(=O)NN(c3ccccc3)C2=O)c(C)n1-c1cccc(O)c1`, the inhibition was 6.37% (inactive).

For `Cc1cc(/C=C2/C(=O)NN(c3ccccc3)C2=O)c(C)n1-c1ccc(O)cc1`, the inhibition is 5.82% (inactive).

Turning to `COC(=O)C1=C(C)NC(=O)/C1=C\c1cc(C)n(-c2ccccc2)c1C`, the inhibition is 5.15% (inactive).

Take `Cc1nc(SCC(=O)N2CC(=O)Nc3ccccc32)nc(C)c1C`: the inhibition is 2.34% (inactive).

With `Cc1ccc(CS(=O)Cc2ccc(C(=O)NCc3ccc4c(c3)OCO4)o2)cc1` (configuration not stated), the inhibition was -13.8% (inactive).

As to `CC1CC(C)CN(S(=O)(=O)c2cccc(C(=O)N3CCN(c4ccc(F)cc4)CC3)c2)C1` (configuration not stated), the inhibition was -0.73% (inactive).

For `CC(C)NC(=O)C1CCN(C(=O)N(C)C)CC1`, the inhibition is 0.71% (inactive).

With `Cc1c(NC(=S)NC(=O)c2ccc(-c3ccc(Cl)cc3)o2)cccc1C(=O)O`, the inhibition is 8.19% (inactive).

For `O=C(O)c1ccc(NC(=S)NC(=O)c2ccc(-c3ccc(Br)cc3)o2)cc1`, the inhibition was -8.03% (inactive).

Take `O=Nc1c(-c2ccccc2)n(O)[n+]([O-])c1-c1ccccc1`: the inhibition is -16.7% (inactive).

As for `COc1cccc(CN2CC(C(=O)NCCN3CCOC3=O)CCC2=O)c1` (configuration not stated), the inhibition was -9.76% (inactive).

As for `COC(=O)C1=CN(c2ccc(OC)cc2)C=C(C(=O)OC)C1c1ccc([N+](=O)[O-])cc1`, the inhibition was -9.75% (inactive).

For the molecule `Cc1ccc(Cn2nnc(C(=O)Nc3cccc(C)c3C)c2N)cc1`, the inhibition was -0.68% (inactive).

Turning to `Cc1cccc(S(=O)(=O)Nc2ccc(-n3c(C)nc4ccccc4c3=O)cc2)c1`, the inhibition is -5.8% (inactive).

For `CSc1nc(O)c(C(c2ccc(C)cc2)c2c(O)nc(SC)[nH]c2=O)c(=O)[nH]1`, the inhibition was 5.27% (inactive). Also, the inhibition under setting [1] came out at 4.26%.

Take `CSc1nc(Cl)c(Cc2ccc(OC(C)C)cc2)c(N(C)C)n1`: the inhibition was -2.55% (inactive).

On to `COc1nc(SC)nc(Cl)c1Cc1ccc(OC(C)C)cc1`, for which the inhibition is -6.55% (inactive).

In the case of `C=CCOc1ccc(S(C)(=O)=O)cc1`, the inhibition is 1.32% (inactive).

Regarding `C=CCOc1ccc(Oc2cc(C)nc(SC)n2)nn1`, the inhibition was -6.11% (inactive).

As to `CSc1nc(O)c(C(c2ccccc2)c2c(O)nc(SC)[nH]c2=O)c(=O)[nH]1`, the inhibition was -1.55% (inactive).

Consider `CN1CCN(C(=O)/C(=C/c2cn(S(=O)(=O)N(C)C)c3ccccc23)NC(=O)c2ccccc2F)CC1`, for which the inhibition was -5.9% (inactive).

As for `CCC(C(=O)Nc1cccnc1)n1c(=O)[nH]c2ccccc2c1=O` (configuration not stated), the inhibition was -5.9% (inactive).

For the molecule `Cc1ccc(NC(=O)C2CCCN(C(=O)Nc3ccc(F)cc3)C2)cc1` (configuration not stated), the inhibition was -4.13% (inactive).

Take `Cc1cc(=O)[nH]c(-c2cccs2)n1`: the inhibition was 10.8% (inactive).

Regarding `CC[C@H](C)Cc1cn([C@@H](CCCN=C(NC(=O)OC(C)(C)C)NC(=O)OC(C)(C)C)C(=O)NCCCCCCCCCCC(=O)N2CCN(C(=O)OC(C)(C)C)CC2)nn1`, the inhibition was -0.83% (inactive).

As for `Cc1csc(N(C(=O)c2cccc(S(=O)(=O)N(C)C)c2)c2ccccc2)n1`, the inhibition was -1.38% (inactive).

On to `CCC(C(=O)OCC(=O)Nc1ccc2[nH]c(=O)[nH]c2c1)c1ccccc1` (configuration not stated), for which the inhibition was 2.16% (inactive).

Consider `COc1ccc(N(CC(=O)NCCSCc2ccco2)S(=O)(=O)c2ccccc2)cc1`, for which the inhibition is -3.68% (inactive).
